In ChEMBL document CHEMBL1201862, “PubChem BioAssay data set” (2004) one finds Potency data, which are given here for one compound.

Only a part of the results of these assays is listed, not drawn at random.

The assay addresses Pyruvate kinase PKM (Homo sapiens) (UniProt P14618). Nature of the assay: Confirmation Concentration-Response Assay for Activators of Human Muscle isoform 2 Pyruvate Kinase: for Probe SAR. The assay is classed as functional.

Pyruvate kinase PKM (Homo sapiens), sequence (P14618 2-531 limits assumed): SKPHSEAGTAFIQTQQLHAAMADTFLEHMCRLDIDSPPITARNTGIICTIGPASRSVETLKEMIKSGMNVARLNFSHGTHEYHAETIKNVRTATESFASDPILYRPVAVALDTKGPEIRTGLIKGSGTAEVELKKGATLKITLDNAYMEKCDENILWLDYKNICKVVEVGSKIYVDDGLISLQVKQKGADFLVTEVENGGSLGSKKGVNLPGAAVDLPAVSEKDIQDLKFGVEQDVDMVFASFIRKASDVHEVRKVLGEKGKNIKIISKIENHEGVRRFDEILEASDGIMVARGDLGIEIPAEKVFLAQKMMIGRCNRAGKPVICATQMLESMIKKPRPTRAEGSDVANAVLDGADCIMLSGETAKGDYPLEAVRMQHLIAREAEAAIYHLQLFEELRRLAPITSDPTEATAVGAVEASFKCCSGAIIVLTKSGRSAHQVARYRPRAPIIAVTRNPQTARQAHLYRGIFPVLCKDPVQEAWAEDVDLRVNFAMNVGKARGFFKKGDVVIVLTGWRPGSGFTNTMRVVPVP

For the compound `C[N+](C)(C)c1cccc(S(=O)(=O)N2CCCN(S(=O)(=O)c3ccc4c(c3)OCCO4)CC2)c1`, the Potency was 16.3 µM (active).
